Where “and” joins values, the source holds several entries; their conditions need not be identical. Identical values can stand only once. Results filed as inconclusive are left out. Where a call stands in place of a potency, no number is given. Calls of active or inactive are those of the source. How the calls were made is not given here.
Assay: qHTS assay to identify small molecule antagonists of the estrogen related receptor signaling pathway with the pleiotropic PPARgamma coactivator (PGC) from Tox21 10K library (AID 1224841); further: actives are mostly falling curves and most rising ones were filed inactive; nearly all actives have a fitted effect of over 50% in size
Settings: PGC/ERR reporter cell line, ONE-Glo luciferase, 18 h; series mostly up to 92.4 µM; activity, negative = inhibition: at the top concentration
From the text: U.S. Tox21 Program National Center for Advancing Translational Sciences [NCATS] NIH Chemical Genomics Center [NCGC] U.S. Environmental Protection Agency [EPA] National Institutes of Environmental Health Sciences [NIEHS] National Toxicology Program [NTP] U.S. Food and Drug Administration [FDA] Tox21 Assay Overview: Estrogen related receptors (ERRs), the first orphan nuclear receptors discovered, play an important role in the control of cellular energy metabolism. ERRs are required for high-energy production in response to the environmental challenges. The pleiotropic PPARgamma coactivator (PGC) is a major partner of ERR and a key regulator in energy homeostasis. Together they have been implicated in the etiology of metabolic disorders such as Type 2 diabetes and metabolic syndrome. ERR-alpha was also identified as an adverse marker for breast cancer progression; ERR-alpha-positive tumors have a poor prognosis. To screen and to identify environmental compounds that perturb the ERR and PGC/ERR signaling pathways could provide valuable information for potential therapeutic or preventive measures in the treatment of metabolic disease. For identifying PGC/ERR antagonists, PGC/ERR cell line (provided by NTP) has been used to screen Tox21 10K library.
Tox21 Assay Protocol Summary: The PGC/ERR cells were dispensed at 2,000 cells/5 ul/well in 1536-well white plates using a Multidrop dispenser. After the assay plates were incubated at a 37 C/5% CO2 incubator for 6 hours, 23 nL of compounds dissolved in DMSO, positive and negative controls or DMSO only was transferred to the assay plate by a pin tool. The plates were incubated at 37 C for 18 hours. 4 ul/well of One-Glo reagent was added into the assay plates using a Flying Reagent Dispenser. After 30-minute incubation at room temperature, the luminescence intensity in the plates was measured using a ViewLux plate reader.
For `CC(COCC(C)OC(=O)c1ccccc1)OC(=O)c1ccccc1` (stereo not given), the Potency was “inactive”. With `O=[N+]([O-])c1ccccc1C(F)(F)F` the Potency was “inactive”. For `C[n+]1ccn(CCO)c1`, the Potency was “inactive”. For `CC(=O)Nc1ccc(CC(=O)O)cc1`, the Potency was “inactive”. In the case of `OC[C@H]1O[C@@H](Oc2ccc(O)cc2)[C@H](O)[C@@H](O)[C@@H]1O`, the Potency is reported as “inactive”. For `CN=C(NC#N)NCCSCc1nc[nH]c1C`, the Potency was “inactive”. For `CS(=O)(=O)c1ccc(Cl)cc1`, the Potency was “inactive”. In the case of `c1cnc2c(c1)ccc1cccnc12`, the Potency is reported as 777 nM (active) and 969 nM (active) and 1.72 µM (active). For `O=C(O)Cc1c[nH]c2ccccc12`, the Potency was “inactive”. With `NC1CCCCC1N` (stereo not given) the Potency was “inactive”. With `C=CC(C)(C)C` the Potency was “inactive”. With `O=Cc1ccc(CO)o1` the Potency was “inactive”. For `O=C(c1ccccc1)c1ccc(O)c(O)c1O`, the Potency was “inactive”. In the case of `CC(C)(CO)CO`, the Potency is reported as “inactive”. In the case of `C1CCCNCC1`, the Potency is reported as “inactive”. For `O=C1OC(=O)c2c(Cl)c(Cl)c(Cl)c(Cl)c21`, the Potency was “inactive”. With `CC(=O)OC(C)(C)C1CC=C(C)CC1` (stereo not given) the Potency was “inactive”. With `CCCCCCCCCCCCCC(=O)O` the Potency was “inactive”. For `OCCOCCOCCOCCOCCO`, the Potency was “inactive”. For `Nc1nc(N)c2nc(-c3ccccc3)c(N)nc2n1`, the Potency was “inactive”. For `COc1cc(NC(=O)CC(C)=O)c(OC)cc1Cl`, the Potency was 38.7 µM (active). In the case of `N#CCC(=O)O`, the Potency is reported as “inactive”. With `CCCOCC(C)O` (stereo not given) the Potency was “inactive”. With `CCCCCC(C)=O` the Potency was “inactive”. In the case of `COCN(COC)c1nc(N(COC)COC)nc(N(COC)COC)n1`, the Potency is reported as “inactive”. In the case of `CC(CN1c2ccccc2Sc2ccccc21)N(C)C` (stereo not given), the Potency is reported as “inactive”. In the case of `CCCCCCC(=O)O`, the Potency is reported as “inactive”. For `CCCCC(CC)COC(=O)c1ccc(C(=O)OCC(CC)CCCC)cc1` (stereo not given), the Potency was “inactive”. For `O=[N+]([O-])c1cc(C(F)(F)F)ccc1Cl`, the Potency was “inactive”. With `COc1ccccc1[N+](=O)[O-]` the Potency was “inactive”. With `Cc1cc(C)c(O)c(C)c1` the Potency was “inactive”. For `CC(C=O)Cc1ccc(C(C)(C)C)cc1` (stereo not given), the “activity, negative = inhibition” value was -3.78% (inactive). For `CC(=O)OCCC(C)C`, the Potency was “inactive”. With `CC1=CC(=O)CC(C)(C)C1` the “activity, negative = inhibition” value was 0.337% (inactive). In the case of `C=C1C[C@]23C[C@@]1(O)CC[C@H]2[C@@]12C=C[C@H](O)[C@@](C)(C(=O)O1)[C@H]2[C@@H]3C(=O)O`, the Potency is reported as “inactive”. For `Cc1cc(C)cc(O)c1`, the Potency was “inactive”. In the case of `Nc1cccc(C(F)(F)F)c1`, the Potency is reported as “inactive”. For `OB(O)O`, the Potency was “inactive”. With `COC(=O)OC` the Potency was “inactive”. With `COc1ccc2cc3[n+](cc2c1OC)CCc1cc2c(cc1-3)OCO2` the Potency was 3.88 µM (active) and 7.5 µM (active).

Source: PubChem BioAssay (Tox21)
Potency means the concentration at half of the fitted maximal effect.
